Assay outcomes deposited in PubChem by National Center for Advancing Translational Sciences (NCATS).
Only some compounds are listed: those with a hit (about 3.2% of all), similar ones and a draw of the others.
RE007 growth inh: less growth of the S. pombe RE007 Vpr strain | Potency, µM (doses to about 92.2 µM), for the others: at the highest dose activity change, negative = less growth, most hits filed as inhibitors | S. pombe RE007 Vpr strain, BacTiter-Glo ATP luminescence, 24 h | 0.21% of 360,000 active | AID 651644; active means well fitted falling curve with a large enough effect; inconclusive means small, poorly fitted or top-dose-only effect; inactive means no such curve, though single readings can be large or run the other way; further: nearly all actives have a fitted effect of over 50% in size
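Fission yeast RE007 carrying one integrated HIV-1 vpr copy, seeded at OD 0.01 in PMG+AL medium with 23 nL pinned compound. Grown 24 h at 30 degrees; viability read by BacTiter-Glo luminescence after 5 min.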
Tb PYK inh: blocks Trypanosoma brucei pyruvate kinase | 0.12% of 410,000 active | Potency, µM (doses to about 76.8 µM), without a hit: at the top dose activity, negative = inhibition, actives largely listed as inhibitors | TbPYK enzyme, Kinase-Glo Plus ATP luminescence, 45 min | AID 624173 | Q57TT1; further: nearly all actives have a fitted effect of over 50% in size
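Luminescence from Kinase-Glo Plus, added after a 45-minute room-temperature reaction, served as the end-point read-out. The enzyme and substrate were preincubated with compound before ADP (130 uM final) initiated turnover. Concentration-effect curves came from normalized qHTS data.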
LmPK inh: inhibitors of Leishmania mexicana pyruvate kinase. Potency, µM (series often up to 57.5 µM), inactives show at the highest dose activity change, negative = inhibition, most hits filed as inhibitors. purified LmPK, Kinase-Glo ATP luminescence, 1 h. AID 1721. Q27686. 0.37% of 290,000 active
Target sequence (Q27686 whole entry, looked up): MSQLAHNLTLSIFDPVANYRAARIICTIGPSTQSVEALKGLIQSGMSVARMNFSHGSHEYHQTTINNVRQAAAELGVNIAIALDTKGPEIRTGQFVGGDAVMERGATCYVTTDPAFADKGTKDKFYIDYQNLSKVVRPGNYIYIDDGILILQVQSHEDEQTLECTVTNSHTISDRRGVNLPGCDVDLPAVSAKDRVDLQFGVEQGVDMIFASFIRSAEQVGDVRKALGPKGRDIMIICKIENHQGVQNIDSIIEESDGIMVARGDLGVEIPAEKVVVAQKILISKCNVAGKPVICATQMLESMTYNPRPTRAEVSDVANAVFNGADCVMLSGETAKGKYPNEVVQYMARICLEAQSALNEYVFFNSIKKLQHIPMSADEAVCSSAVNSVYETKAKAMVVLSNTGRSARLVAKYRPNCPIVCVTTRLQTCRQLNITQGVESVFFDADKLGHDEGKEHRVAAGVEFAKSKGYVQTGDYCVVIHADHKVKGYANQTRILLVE
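Kinase-Glo luminescence read after 1 h RT reaction of 0.1 nM LmPK with 0.5 mM PEP and 0.1 mM ADP. Activity scaled between uninhibited and enzyme-free controls.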
Sm TGR block: blocks Schistosoma mansoni thioredoxin glutathione reductase; purified TGR, DTNB reduction, TNB absorbance 405 nm; Potency, µM (titrated, usually from 114 µM), for the others: top-dose activity change, negative = inhibition, most hits filed as inhibitors; 3% of 360,000 active; AID 485364; further: nearly all actives have a fitted effect of over 60% in size
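Kinetic colorimetric format: TGR-catalysed, NADPH-driven DTNB reduction monitored via TNB absorbance. Enzyme dispensed at 20 nM; compound exposure 15 min at room temperature before reaction start.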
AMA1 RON2 block: disrupts binding of P. falciparum AMA1 to RON2; 0.2% of 360,000 active; AlphaScreen AMA1-biotinylated RON2 peptide binding; AID 720542; Potency, µM (doses to about 58.2 µM), for inactives: top-dose activity change, negative = inhibition, most hits filed as inhibitors;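 further: 0% = vehicle wells and -100% = peptide control; nearly all actives have a fitted effect of over 45% in size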
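AMA1 (3D7) with his tag at 25 nM final met compounds first, then biotinylated RON2 peptide at 25 nM; detection used donor plus acceptor beads, 10 µg/mL apiece, read by AlphaScreen after 30 min at room temperature.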
Active calls of the source: *; u = inconclusive; x = not tested or not shown; ! = repeats disagree; [ ] = another dose, or the depositor's remark. Unless noted, the call rests on the fitted dose curve; in most records, active means well fitted curve in the direction sought with a large enough effect; inconclusive means small, poorly fitted or top-dose-only effect, or another doubt; inactive means no such curve, though single readings can be large; an effect the other way counts as inactive or inconclusive. Unless noted, on the % scale 0 is the no-effect control and ±100 the full control effect; potency means the concentration at half of the fitted maximal effect.

SMILES | RE007 growth inh | Tb PYK inh | LmPK inh | Sm TGR block | AMA1 RON2 block
O=[N+]([O-])c1c(NCCCO)cc(N2CCCCCC2)c2nonc12 | -6.5% | 6.1% | 3.0% | 11.2µM* | -4.8%
O=C(Nc1ccc(Cl)c(Cl)c1)N(Cc1c[nH]c2ccccc12)C1CCCCC1 | x | -7.0% | x | -4.5% | x
Clc1cccc(OCCN2CCN(CCOc3cccc(Cl)c3)CC2)c1 | -2.5% | -3.2% | 0.3% | -12.3% | 17.8µM*
O=C(NCc1ccc(F)cc1)C1Cc2ccccc2CN1C(=O)c1ccco1 (centres undefined) | 1.8% | -2.0% | -5.7% | 6.9% | -4.1%
Cc1cccc(NC(=O)c2oc3ccccc3c2NC(=O)Cc2coc3cc(C)cc(C)c23)c1 | x | 2.6% | x | 0.1% | x
COc1ccc(C2C(C(=O)Nc3cccnc3)=C(C)Nc3nc(SCc4ccccc4)nn32)cc1 (centres undefined) | x | -6.5% | x | -12.2% | x
CC(C)(C)c1cc(C(C)(C)C)c(NC(=O)c2c[nH]c3ccccc3c2=O)cc1O | x | 0.0% | x | x | x
CCOc1ccc(CCNC(=O)c2cn(C)c3ccc(S(=O)(=O)N4CCCCCC4)cc3c2=O)cc1OCC | x | -0.6% | x | 16.3% | x
COc1ccc(S(=O)(=O)NCC(c2ccco2)S(=O)(=O)c2ccc(C)cc2)cc1F (centres undefined) | x | -7.6% | x | 0.398µM* | x
O=C(CSc1nnc(-c2cccnc2)n1Cc1ccco1)c1ccc2ccccc2c1 | -3.7% | -3.9% | 0.8% | 22.4µM* | 7.1%
Cc1ccc(S(=O)(=O)C(CNS(=O)(=O)c2ccc(F)c(C(F)(F)F)c2)c2ccco2)cc1 (centres undefined) | x | 5.3% | x | 0.316µM* | x
CC(=O)Nc1ccc(N(C(=O)Cn2nnc3ccccc32)C(C(=O)NCc2ccccc2)c2ccc(C)cc2)cc1 (centres undefined) | x | -3.6% | x | 0.8% | x
CCOC(=O)/C=C1\CN(CCC(C)C)S(=O)(=O)c2ccccc21 | 16.4% | -20.4% | 5.4% | 56.2µM* | 8.9%
O=C(NC(=S)Nc1ccc2c(c1)OCCO2)c1ccco1 | -14.8% | -4.5% | -17.9% | 15.8µM* | -8.6%
CCc1cccc(NC(=O)CCS(=O)(=O)c2ccc(C)cc2)c1 | x | -2.0%[15.4 µM] | x | -6.4% | x
CCOC(=O)c1ccc(NC(=O)Nc2ncc(Cl)cc2Cl)cc1 | x | x | -2.4% | 39.8µM* | x
CCN(CC)C(=O)Oc1ccc2c(c1)O/C(=C\c1ccco1)C2=O | -1.8% | -15.0% | -5.9% | 0.0% | -12.6%
CCCCN1CC(c2nc3ccccc3n2CCCCOc2cccc(C)c2C)CC1=O (centres undefined) | x | 0.4% | x | -2.8% | x
CCOc1ccc(/C(O)=C2/C(=O)C(=O)N(CCN(CC)CC)C2c2cccs2)cc1 (centres undefined) | -12.9% | -5.5% | 3.3% | 22.4µM* | 0.9%
CC(=O)c1cc2c(cc1N/C(=N/S(=O)(=O)c1ccc(F)cc1)c1ccccc1)OCO2 | x | -7.9% | x | -0.6% | x
Cc1ccc(S(=O)(=O)C(CNC(=O)c2ccc(F)c(F)c2)c2ccco2)cc1 (centres undefined) | x | 0.7% | x | -24.9% | x
CCOc1ccc(C[C@H]2NC(=O)CCSSC[C@@H](C(=O)N3CCC[C@H]3C(=O)N[C@@H](CCCN)C(=O)NCC(N)=O)NC(=O)[C@H](CC(N)=O)NC(=O)[C@H]([C@@H](C)O)NC(=O)[C@H]([C@@H](C)CC)NC2=O)cc1 | x | 0.0% | x | x | x
CCCCCCn1ccc(=N)cc1 | -24.2% | 4.8% | -1.7% | 2.3% | -0.8%
Oc1ccc(/C=N/NC(=S)Nc2cccnc2)c(O)c1O | -17.8% | u | -5.7% | 10µM* | u
COC(=O)c1sccc1-c1ccc(C(N)=O)o1 | x | x | -0.7% | 50.1µM* | x
SMILES | RE007 growth inh | Tb PYK inh | LmPK inh | Sm TGR block | AMA1 RON2 block
O=[N+]([O-])c1cc([N+](=O)[O-])c2oc(-c3ccccc3)c(Br)c2c1O | 28.2µM* | 10.4% | -6.6% | 1.3% | -0.4%
O=C(NC1CCCCCC1)c1ccc(CS(=O)Cc2cccc(Cl)c2)o1 (centres undefined) | 19.7% | 0.2% | -2.7% | 56.2µM* | -7.3%
O=c1oc2ccccc2c(N2CCN(c3ccccc3F)CC2)c1CN1CCCC1 | x | 4.2% | x | -4.8% | x
Cc1ccc(NCCC(=O)c2cccs2)cc1 | u | 1.3% | -2.9% | 1.26µM* | -24.4%
COc1cc(C=C2C(=O)C=CC2=O)ccc1O | 2µM* | 3.55µM* | x | x | u
CN1CCN(CC(=O)c2ccccc2F)CC1 | -1.9% | -11.5% | -4.9% | 11.2µM* | -8.0%
COc1ccc(-c2[nH]c(-c3ccccc3)nc2SCC(=O)Nc2ccc3c(c2)OCO3)cc1 | x | -12.1% | x | u | x
CCOC(=O)C1CCCN(C2CC(=O)N(c3ccc(NC(C)=O)cc3)C2=O)C1 (centres undefined) | 0.1% | -15.4% | -1.5%[11.5 µM] | 44.7µM* | -1.8%
O=C(CCCCCCCCC#CI)Oc1ccccc1 | x | -7.1% | x | x | x
Nc1ccc(Oc2ccccc2-c2ccccc2)cc1 | -7.4% | 3.0% | x | x | 22.4µM*
CC(C)(C)c1ccc(C(=O)CCCN2CCC(OC(c3ccccc3)c3ccccc3)CC2)cc1 | x | -1.7% | x | x | x
CC(=O)NCCOC(=O)Nc1sc(=S)n(C)c1C | 6.5% | -3.2% | 2.7% | 0.0% | 10.1%
COC(=O)c1c(C)oc(C)c1S(=O)(=O)N(C)C1CCCCC1 | -6.1% | -1.1% | 0.7% | 44.7µM* | 8.2%
O=C1CS/C(=N/N=C/c2ccco2)N1Cc1ccc(F)cc1 | -4.3% | -2.9% | -1.1% | 25.1µM* | 0.3%
COc1ccc(NC(=S)NC(=O)c2cccnc2)cc1 | -4.0% | 0.7% | 0.4% | 22.4µM* | 18.0%
O=C(NC(=S)Nc1cc(C(F)(F)F)ccc1N1CCOCC1)c1ccco1 | 3.7% | -4.2% | 4.4% | 11.2µM* | 36.4%
O=C(COC(=O)c1ccco1)NCc1ccc2c(c1)OCO2 | 2.0% | 13.7% | 1.2% | 4.4% | -1.0%
CNC(=O)CSc1nnc(-c2cccnc2)n1-c1ccc(C)cc1 | -3.2% | 0.5% | 0.1% | x | -3.0%
CN1CCN(c2cc(N3CCN(C(=O)c4ccco4)CC3)c3c4c(onc24)-c2ccccc2C3=O)CC1 | -14.8% | -5.9% | -8.3% | 10µM* | 17.8µM*
Cc1cc(C)c(NC(=O)Cn2c(=O)nc(-c3ccccc3)c3cc(Cl)ccc32)c(C)c1 | x | -5.1% | x | -1.0% | x
O=[N+]([O-])c1cccc(/C=N/n2c(-c3cccnc3)n[nH]c2=S)c1 | 9.4% | 2.24µM* | 11.1% | -17.7% | 50.0%
Cc1ccc(Nc2nc(N)nc(CN3CCN(C(=O)c4ccco4)CC3)n2)cc1Cl | 0.3% | -6.8% | -2.9% | 39.8µM* | 15.5%
COc1ccc(-c2nc(CS(=O)CC(=O)NC3CCCCCC3)c(C)o2)cc1 (centres undefined) | 4.8% | -2.5% | -1.7% | 39.8µM* | -11.3%
CN(Cc1ccco1)c1ncnc2ccc(-c3ccoc3)cc12 | x | -16.5% | x | 20µM* | x
CCOC(=O)CCCNC(=O)N1CCc2nc(-c3ccccc3)c3c(c2C1)CO[C@@H](C)C3 | x | x | -4.1%[11.5 µM] | x | x
NC(Cc1cc(O)c(O)cc1O)C(=O)O (centres undefined) | x | x | x | 15.8µM* | x
CCCCCCCCCCCCCCCCn1cc[n+](CC(C)=O)c1 | 31.6µM* | -3.7% | 2.6% | 6.5% | 4.7%
